# Assay results as given in paper PMC5540273 (PLoS ONE, 2017).
# Like-named read-outs stand apart in the source and are kept apart here.
# Experiments:
# CSNK1G1 = settings: concentration: 1 μM, replicates: in singlicate; n = 1
# CSNK1G2 = settings: concentration: 1 μM, replicates: in singlicate; n = 1
# CSNK1G3 = settings: concentration: 1 μM, replicates: in singlicate; n = 1
# CSNK2A1 = settings: n = 1
# CSNK2A2 = settings: n = 1
# CTK = system: T1, CTK; settings: concentration: 1 μM, replicates: in singlicate; n = 1
# T1 construct: gene MATK
# DAPK1 = settings: concentration: 1 μM, replicates: in singlicate; n = 1
# DAPK2 = settings: concentration: 1 μM, replicates: in singlicate; n = 1
# DAPK3 = settings: concentration: 1 μM, replicates: in singlicate; n = 1
# DCAMKL1 = system: T2, DCAMKL1; settings: concentration: 1 μM, replicates: in singlicate; n = 1
# T2 construct: gene DCLK1
# [1] = concentration: 1 μM, replicates: in singlicate
# 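Note: KINOMEscan kinase panel screen.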
Compound,%Inh (CSNK1G1) [%],%Inh (CSNK1G2) [%],%Inh (CSNK1G3) [%],%Inh (CSNK2A1; 1 µM) [%],%Inh (CSNK2A2; 1 µM) [%],%Inh (CTK) [%],%Inh (DAPK1) [%],%Inh (DAPK2) [%],%Inh (DAPK3) [%],%Inh (DCAMKL1) [%],%Inh (CSNK2A1; [1]) [%],%Inh (CSNK2A2; [1]) [%]
Cn1cc(-c2cnc(N)c3c(-c4ccc5c(c4)CCN5C(=O)Cc4ccccc4)csc23)cn1 [GSK2593074],21,7,22,0,1,62,38,21,7,0,–,–
COc1cc(Nc2ccnc3cc(-c4ccncc4)ccc23)cc(OC)c1OC.Cl [GW494610],0,0,7,–,–,0,0,0,9,0,7,0
COC(=O)Nc1nc2ccc(Oc3ccc(CC(=O)Nc4cc(C(F)(F)F)ccc4F)cc3)cc2[nH]1 [GW680903],0,0,14,–,–,0,0,0,0,11,0,0
O=C(Nc1n[nH]c2nc(-c3cccc(O)c3)ccc12)C1CC1 [SB-711805],6,0,25,–,–,0,17,0,23,17,52,82
Cn1cc(-c2ccc3c(c2)CCN3C(=O)Cc2cc(F)cc(C(F)(F)F)c2)c2c(N)ncnc21 [GSK2635225],22,12,15,–,–,0,21,6,19,3,2,0
Cc1ccc(O)cc1Nc1ccnc2ccc(C(C)(C)C)cc12 [GW856805],19,5,0,–,–,21,13,8,7,2,1,7
Cn1cc(-c2ccc3c(c2)CCN3C(=O)Cc2cc(F)cc(F)c2F)c2c(N)ncnc21 [GSK2634140],23,8,18,–,–,0,0,0,0,0,12,0
COc1cccc(C2=C(Nc3cccc(O)c3)C(=O)NC2=O)c1 [SB-390771],9,0,15,–,–,0,14,0,16,21,0,8
NCCC(NC(=O)c1cc(Br)c(-c2ccnc3[nH]ccc23)s1)c1ccccc1.O=C(O)C(F)(F)F.O=C(O)C(F)(F)F (centres unmarked) [GSK1307810],83,99,99.2,–,–,0,6,28,29,25,98.9,94.7
O=C(Nc1n[nH]c2nc(-c3ccccc3O)ccc12)C1CC1 [SB-711880],0,0,28,–,–,36,12,0,21,22,49,84
O=C(O)C(F)(F)F.O=c1[nH]ccc2nc(N[C@@H]3CCNC3)nc(Nc3cc(Cl)cc(Cl)c3)c12 [GSK2188764],77,94.2,95.1,–,–,0,97.3,97.4,100,86,98.9,100
CCn1cnc2c(NCc3ccccc3)ncnc21 [SKF-96418],0,0,0,–,–,34,0,0,11,33,0,0
N#Cc1cnc2cc(-c3cnc(CNCCN4CCOCC4)s3)ccc2c1Nc1ccc(Oc2ccccc2)cc1 [GW664114],19,0,25,–,–,26,26,0,2,19,0,5
Cc1ccc(-c2ccc3occ(-c4ccc(S(C)=O)cc4)c3c2)nn1 (centres unmarked),0,0,0,–,–,0,0,0,0,4,0,10
O=C(Nc1n[nH]c2cc(-c3cccs3)ccc12)C1CC1 [SB-731284],0,0,0,–,–,45,12,2,3,12,62,80
COc1cccc(CC(=O)N2CCc3cc(-c4cn(C)c5ncnc(N)c45)ccc32)c1 [GSK2608899],23,5,29,–,–,0,2,0,21,26,14,15

Compound,%Inh (CSNK1G1) [%],%Inh (CSNK1G2) [%],%Inh (CSNK1G3) [%],%Inh (CSNK2A1; 1 µM) [%],%Inh (CSNK2A2; 1 µM) [%],%Inh (CTK) [%],%Inh (DAPK1) [%],%Inh (DAPK2) [%],%Inh (DAPK3) [%],%Inh (DCAMKL1) [%],%Inh (CSNK2A1; [1]) [%],%Inh (CSNK2A2; [1]) [%]
COc1cc(Nc2nccc(N3CCC(NS(=O)(=O)c4ccc(NC(C)=O)cc4)CC3)n2)cc(OC)c1OC [GSK1379825],0,0,0,–,–,0,0,0,8,0,8,2
Cl.Cl.NC(CNC(=O)c1cc(Br)c(-c2ccnc3[nH]ccc23)s1)c1ccccc1 (centres unmarked) [GSK1322949],30,59,60,–,–,0,41,31,54,37,90,84
COc1cccc(-c2nc(-c3ccccc3)[nH]c2-c2ccncc2)c1 [SB-610250],0,0,22,–,–,0,0,0,19,14,0,0
COc1ccc(NC(=O)c2ccoc2)cc1-c1ccc(C(=O)NCC2CC2)cc1 [GW810437],0,0,0,–,–,15,0,17,13,0,0,0
Cl.N#CCc1ccc(Nc2nccc(Nc3ccc(Oc4ccccc4)cc3)n2)cc1 [GW639905],1,0,8,–,–,28,0,60,40,12,0,9
Cc1cccc(Nc2nc(N[C@H]3CCCC[C@H]3N)ncc2C(N)=O)c1.Cl [GSK986310],21,0,37,–,–,0,86,70,59,32,36,25
Cc1ccc(NC(=O)c2ccc(Cl)c(Cl)c2)cc1-c1ccc(C(=O)Nc2ccncc2)cc1 [GSK1398460],12,16,36,–,–,0,11,0,18,22,0,2
CCNC(=O)/C=C/c1n[nH]c2cc(Sc3ccccc3C(=O)NC)ccc12,13,0,13,–,–,6,13,8,15,0,24,0
Cc1cc(-c2ccnc(Nc3cccc(C#N)c3)n2)cc(C)c1O [GSK1440913],17,12,55,–,–,4,20,9,5,8,40,46
Fc1cc(Cl)ccc1Nc1ccnc2cc(-c3ccc(CN4CCSCC4)o3)ccc12 [GW560106],0,0,14,–,–,0,0,0,11,7,0,100
COC(=O)Nc1nc2cc(Oc3ccc(NC(=O)Nc4cccc(SC)c4)cc3)ccc2[nH]1.Cl [GW697999],6,0,1,–,–,0,0,43,1,21,0,0
CN(C)c1ncnc2nc[nH]c12 [SKF-31736],3,0,0,–,–,36,7,3,20,32,0,5
CC(C)NCC(Cc1ccccc1)NC(=O)c1cc(Br)c(-c2ccnc3[nH]ccc23)s1.Cl.Cl (centres unmarked) [GSK1383281],13,14,29,–,–,0,18,0,37,34,59,46
Cc1cccc(Nc2nc(NCCN)ncc2C(N)=O)c1 [GSK1292139],6,0,26,–,–,0,52,25,38,16,34,29
COC(=O)Nc1nc2ccc(Oc3ccc(NC(=O)Nc4cc(C(F)(F)F)ccc4F)cc3)cc2[nH]1.Cl [GW654607],0,0,24,–,–,0,2,0,11,16,0,2
CC(=O)Nc1cn2nc(Oc3cccc(NC(=O)c4cccc(C(F)(F)F)c4)c3)ccc2n1,3,0,41,–,–,0,0,1,6,20,0,0
